In PubChem BioAssay (NCATS):
Records with an inconclusive call do not appear. Values without a mark were called inactive. Activity calls are given as the source filed them. Calls follow the shape of the dose curve; as a rule, active = well fitted inhibition curve with a large enough effect; inconclusive = small, poorly fitted or top-dose-only effect; inactive = no such curve, though single readings can be large or run the other way.

Test system: Zika virus NS2B-NS3 protease (linked)
Experiment: 384 well plate NINDS AMC confirmatory qHTS for Zika virus inhibitors (AID 1347163); also: nearly all actives have a fitted effect of over 50% in size; also: potency is read from the fitted curve at half-maximal effect;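 as to activity change, negative = inhibition: fluorescence of AMC released from Ac-VKTGKR-AMC peptide cleaved by the protease; top concentration of the series differs between compounds; 0% = no-inhibitor control and -100% = no-enzyme control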
Settings: Recombinant NS2B-NS3 protease, Ac-VKTGKR-AMC fluorescence; series mostly up to 1 mM; activity change, negative = inhibition: at the top concentration
How it was run: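 Fluorescence at 355/460 nm was read after 25 minutes of cleavage of 30 microM Ac-VKTGKR-AMC at room temperature, in the dark. Before substrate addition, compounds (up to 1 mM final) sat ~15 minutes with 5, 30 or 60 nM linked protease. Signals were normalized to no-enzyme and no-inhibitor wells.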

SMILES | Potency | activity change, negative = inhibition
COc1ccc(-c2cc(=O)c3c(O)cc(O)c(-c4cc(-c5cc(=O)c6c(O)cc(O)cc6o5)ccc4OC)c3o2)cc1 | 112 µM (active) | –
O=c1oc2cc(O)ccc2cc1-c1nc(-c2ccc(Cl)c(Cl)c2)cs1 | – | 58.6%
O=C(O)c1cc(-n2c(/C=C\c3ccc(F)cc3)nc3ccccc3c2=O)ccc1Cl | 200 µM (active) | –
CCOC(=O)c1ccc(Nc2nc3ccccc3nc2NS(=O)(=O)c2ccc(Cl)cc2)cc1 | – | 92.4%

Test system: Zika virus NS2B-NS3 protease (linked construct)
Experiment: 384 well plate NINDS Rhodamine confirmatory qHTS for Zika virus inhibitors (AID 1347164);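 also: fluorescence from protease cleavage of Ac-LKRR-rhodamine 110 substrate; potency is read from the fitted curve at half-maximal effect; nearly all actives have a fitted effect of over 65% in size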
Settings: rhodamine-110 peptide substrate fluorescence; series mostly up to 1 mM; activity change, negative = inhibition: at the top concentration
How it was run: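 Enzyme (final 5/30/60 nM) + cpd (DMSO), ~15 min; add Ac-LKRR-Rd 10 microM final; 25 min RT, dark; FI ex 485/em 538; normalized to no-enzyme, no-inhibitor ctrls; aprotinin intraplate ctrl.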

SMILES | Potency
O=C(O)c1cc(-c2ccc(C(F)(F)F)cc2)nc2n[nH]c(-c3ccccc3)c12 | 141 µM (active)
Cc1ccc2nc(NS(=O)(=O)c3ccc(Cl)cc3)c(Nc3ccc(C(=O)O)cc3)nc2c1 | 12.6 µM (active)
COC(=O)c1ccc([C@H]2Nc3ccc(S(=O)(=O)Nc4ccc(C)cc4)cc3[C@H]3C=CC[C@H]32)cc1 | 100 µM (active)
COc1cc(C2Nc3ccccc3-c3nnc(SCc4ccc(Cl)cc4)nc3O2)ccc1OCC(=O)O (stereo not drawn) | 79.4 µM (active)
O=C(O)c1cc(-n2c(/C=C\c3ccc(F)cc3)nc3ccccc3c2=O)ccc1Cl | 141 µM (active)
O=C(O)CSc1nc2ccc(NC(=O)COc3ccc(Cl)cc3)cc2s1 | 28.2 µM (active)
O=C(O)CCc1ccc(-c2ccc(Cl)cc2)n1-c1cccc(C(F)(F)F)c1 | 44.7 µM (active)
O=C(Nc1cccc(C(=O)OCc2cc(=O)n3nc(C4CC4)sc3n2)c1)c1cccc(F)c1 | 17.8 µM (active)
O=S(=O)(Nc1ccc(Cl)cc1)c1ccc(NS(=O)(=O)c2ccc3c(c2)OCCO3)cc1 | 31.6 µM (active)
CC(C)(C)c1ccc(S(=O)(=O)Nc2ccc(O)c(Sc3nc4ccccc4s3)c2)cc1 | 100 µM (active)
O=C(O)c1ccc(NC(=O)c2cn(-c3ccccc3)nc2-c2ccc(Br)cc2)cc1 | 35.5 µM (active)
Cc1c(Cl)cccc1NS(=O)(=O)c1ccc(NS(=O)(=O)c2ccc3c(c2)OCCO3)cc1 | 39.8 µM (active)
O=C(O)Cn1nnc(-c2ccc(OCc3cccc(C(F)(F)F)c3)cc2)n1 | 112 µM (active)

Test system: not listed separately
Experiment: Tertiary RLuc qRT-PCR qHTS assay for Zika virus inhibitors (AID 1347169); also: top concentration of the series differs between compounds; % is scaled to controls: 0 for no effect and ±100 for the full control effect; nearly all actives have a fitted effect of over 55% in size
Settings: infected Vero cells, reporter luminescence, 48-72 h; series mostly up to 1.74 µM; activity change, negative = inhibition: at the top concentration
How it was run: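 Vero, 1,000 cells/well, o/n 37 C; cpd pinned in DMSO; ZIKV-RLuc Cambodian, MOI 1-2, 48-72 h 37 C; live-cell RLuc substrate, lum read at 1-1.5 h.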

SMILES | activity change, negative = inhibition
COc1ccc(-c2cc(=O)c3c(O)cc(O)c(-c4cc(-c5cc(=O)c6c(O)cc(O)cc6o5)ccc4OC)c3o2)cc1 | 33.1%
O=C(O)c1cc(-c2ccc(C(F)(F)F)cc2)nc2n[nH]c(-c3ccccc3)c12 | 3.92% [at 14.8 µM]
CCOc1ccccc1NC(=O)c1ccc2oc(=O)c(S(=O)(=O)c3ccc(F)cc3)cc2c1 | 36.9%
COC(=O)c1ccc([C@H]2Nc3ccc(S(=O)(=O)Nc4ccc(C)cc4)cc3[C@H]3C=CC[C@H]32)cc1 | 31.2% [at 5.25 µM]
O=c1oc2ccccc2cc1-c1nnc(Nc2ccc(Cl)cc2Cl)s1 | 8.33%
O=c1oc2cc(O)ccc2cc1-c1nc(-c2ccc(Cl)c(Cl)c2)cs1 | 36.1% [at 45.9 µM]
COc1cc(C2Nc3ccccc3-c3nnc(SCc4ccc(Cl)cc4)nc3O2)ccc1OCC(=O)O (stereo not drawn) | 41.7% [at 5.25 µM]
O=C(O)c1cc(-n2c(/C=C\c3ccc(F)cc3)nc3ccccc3c2=O)ccc1Cl | -2.91%
COC(=O)c1ccccc1NC(=O)CSc1nc(-c2ccccc2)cc(C(F)(F)F)n1 | 43.5% [at 14.8 µM]
O=C(O)CSc1nc2ccc(NC(=O)COc3ccc(Cl)cc3)cc2s1 | 40.3% [at 5.25 µM]
O=C(/C=C/c1ccc(C(F)(F)F)cc1)OC(C(=O)NC1CC1)c1ccccc1 (stereo not drawn) | 3.21% [at 5.25 µM]
O=C(Nc1cccc(C(=O)OCc2cc(=O)n3nc(C4CC4)sc3n2)c1)c1cccc(F)c1 | -23.3% [at 5.25 µM]
O=C(OCC#CCSc1nnc(-c2cccc3ccccc23)o1)c1sc(Cl)c(Cl)c1Cl | 2.51% [at 45.9 µM]
Cc1csc2nc(COC(=O)c3ccccc3NC(=O)c3ccc(C(C)(C)C)cc3)cc(=O)n12 | 39.8% [at 5.25 µM]
COC(=O)c1c(NC(=O)c2cc3nc(-c4ccc(Br)cc4)cc(C(F)(F)F)n3n2)sc2c1CCCC2 | -50.7% [at 5.25 µM]
CC(C)c1nn2c(=O)cc(COC(=O)c3ccc(NC(=O)c4cccs4)cc3)nc2s1 | 12.8%
CC(NC(=O)C1CCN(S(=O)(=O)c2ccc3nc4c(c(C(=O)O)c3c2)CCCC4)CC1)c1ccccc1 (stereo not drawn) | 23.1%
O=C(CNC(=O)c1ccccc1)OC(C(=O)Nc1cc(C(F)(F)F)ccc1Cl)c1ccccc1 (stereo not drawn) | -9.19% [at 5.25 µM]
COC(=O)c1ccc(C(=O)Nc2ccc(-c3nc4cc(NC(=O)c5ccc(C(=O)OC)cc5)ccc4o3)cc2)cc1 | -3.86% [at 45.9 µM]
O=C(O)Cn1nnc(-c2ccc(OCc3cccc(C(F)(F)F)c3)cc2)n1 | 56.1% [at 14.8 µM]
O=c1oc2ccc3ccccc3c2cc1-c1nnc(Nc2ccc(Cl)cc2Cl)s1 | 40.3% [at 14.8 µM]
